# The full ranking holds about 140,000 sequences; the median of “enrichment ratio after two sorts for PhoP signalling” is about 0, and the highest 2% start at about 11. What follows is part of a selection rich in the highest values, with near analogues and random picks from the rest.
# B1: PhoQ; a variant is named by its letters at X, in order, P23837 (parent)
# chain: MKKLLRLFFPLSLRVRFLLATAAVVLVLSLAYGMVALIGYSVSFDKTTFRLLRGESNLFYTLAKWENNKLHVELPENIDKQSPTMTLIYDENGQLLWAQRDVPWLMKMIQPDWLKSNGFHEIEADVNDTSLLLSGDHSIQQQLQEVREDDDDAEMTHSVAVNVYPATSRMPKLTIVVVDTIPVELKSSYMVWSWFIYVLSANLLLVIPLLWVAAWWSLRPIEALAKEVRELEEHNRELLNPATTRELTSLVRNLNRLLKSERERYDKYRTTLTDLTHSLKTPLXXLQXXLRSLRSEKMSVSDAEPVMLEQISRISQQIGYYLHRASMRGGTLLSRELHPVAPLLDNLTSALNKVYQRKGVNISLDISPEISFVGEQNDFVEVMGNVLDNACKYCLEFVEISARQTDEHLYIVVEDDGPGIPLSKREVIFDRGQRVDTLRPGQGVGLAVAREITEQYEGKIVAGESMLGGARMEVIFGRQHSAPKDE
# Variants of: B1
# Experiment: enrichment ratio after two sorts for PhoP signalling (ratio (wild type AVST 3.29)); higher = more functional
# Details: with PhoP (E. coli)
row,Variant,enrichment ratio
1,SECI,28.3
2,SEAI,7.14
3,SEEL,≤ 0.25
4,SEDH,≤ 0.25
5,SECK,≤ 0.25
6,SECS,20.4
7,SEGD,1.88
8,SECA,19.7
9,SEYD,≤ 0.25
10,FMWQ,≤ 0.25
11,KFFK,≤ 0.25
12,EHGM,≤ 0.25
13,IQWT,≤ 0.25
14,KMGN,≤ 0.25
15,YTDA,≤ 0.25
16,VCDM,≤ 0.25
17,EGPQ,≤ 0.25
18,LCVP,≤ 0.25
19,SENE,≤ 0.25
20,QECG,23
21,MECQ,≤ 0.25
22,SECQ,11.4
23,SENW,≤ 0.25
24,STCG,9.46
25,IWCG,≤ 0.25

row,Variant,enrichment ratio
1,FEGG,≤ 0.25
2,SRCQ,1.15
3,FECG,30.4
4,SECE,15.4
5,MECG,9.16
6,DDMI,≤ 0.25
7,WKTT,≤ 0.25
8,EERG,≤ 0.25
9,WYHV,≤ 0.25
10,FLNY,≤ 0.25
11,SLCG,6.01
12,SRCV,5.55
13,FECS,19.8
14,SEYV,5.27
15,SRCG,≤ 0.25
16,FECA,≤ 0.25
17,SECG,13.7
18,SECV,24.5
19,FECI,3.72
20,MMWP,≤ 0.25
21,LWRR,≤ 0.25
22,YSRA,≤ 0.25
23,QHHS,≤ 0.25
24,DQIV,≤ 0.25
25,GIST,8.78

row,Variant,enrichment ratio
1,GEST,16.9
2,GESK,≤ 0.25
3,LNST,≤ 0.25
4,MEST,5.63
5,TNST,12.6
6,MNST,≤ 0.25
7,GNST,15.1
8,GVST,≤ 0.25
9,ARCL,4.81
10,GDEI,≤ 0.25
11,EMQY,≤ 0.25
12,PNEV,≤ 0.25
13,IGRG,≤ 0.25
14,IFWY,≤ 0.25
15,SWHL,0.549
16,HMCK,≤ 0.25
17,YTWG,≤ 0.25
18,CTDF,≤ 0.25
19,TTWG,12.2
20,TTDF,16.9
21,TTSF,13.7
22,YTDF,≤ 0.25
23,KQSF,≤ 0.25
24,YTSF,≤ 0.25
25,STWG,≤ 0.25

row,Variant,enrichment ratio
1,CKAF,≤ 0.25
2,CKFF,≤ 0.25
3,CKMF,38.2
4,HDWN,≤ 0.25
5,LGQF,≤ 0.25
6,TLMP,≤ 0.25
7,DGEM,≤ 0.25
8,EYIG,≤ 0.25
9,LWNR,≤ 0.25
10,GEFD,≤ 0.25
11,SQIR,≤ 0.25
12,MDDP,≤ 0.25
13,TTYI,6.16
14,TTPS,≤ 0.25
15,TTPA,≤ 0.25
16,YTEL,≤ 0.25
17,QVDF,15.1
18,TTHF,11.8
19,QVHF,0.315
20,THMF,9.68
21,TTEL,16.6
22,NVDF,≤ 0.25
23,RIMF,≤ 0.25
24,TTMF,20.9
